Inconclusive results are not listed. A number with no mark means an inactive call. Calls of active or inactive are those of the source. The call rests on the fitted dose curve; in most records, active means well fitted cell-killing curve with a large enough effect in the repeat runs (not every such curve was filed as active); inconclusive means weak or mixed curves, or effect the other way; inactive means no such curve, though single readings can be large or run the other way.
Test: qHTS assay to identify small molecule antagonists of the farnesoid-X-receptor (FXR) signaling pathway - cell viability counter screen (AID 743221); further: nearly all actives have a fitted effect of over 50% in size
Details: FXR-bla HEK293T viability, CellTiter-Glo luminescence, 16 h; series mostly up to 62.6 µM; activity change, negative = cytotoxicity: at the top concentration
Description: National Center for Advancing Translational Sciences [NCATS]
NIH Chemical Genomics Center [NCGC]
U.S. Environmental Protection Agency [EPA]
National Institutes of Environmental Health Sciences [NIEHS]
National Toxicology Program [NTP]
U.S. Food and Drug Administration [FDA]
The farnesoid-X-receptor (FXR), a nuclear hormone receptor, is highly expressed in liver, intestine, kidney and adrenal cortex. Natural ligands of FXR are the bile acids (Cholic acid, Chenodeoxy cholic acid etc). FXR is an important regulator of diverse metabolic pathways, including the bile acid homeostasis, lipid and glucose metabolisms. FXR regulates the expression of target genes by binding either as a monomer or as a heterodimer with the retinoid X receptor (RXR). Numerous studies have reported that FXR exerts protective function during cholestasis, diabetes, liver regeneration, and cancer. To identify compounds that inhibit FXR signaling, GeneBLAzer FXR-UAS-bla HEK 293T cell line (Invitrogen, Carlsbad, CA) containing a beta-lactamase reporter gene under the control of a UAS response element was used to screen the Tox21 10K compound library. The cytotoxicity of the Tox21 compound library against the FXR-bla cell line was tested in parallel by measuring the cell viability using CellTiter-Glo assay in the same wells.
Tox21 Assay Protocol Summary:
FXR-bla cells were dispensed at 5000 cells/5uL/well in 1536-well black wall/clear bottom plates using a Multidrop Combi (Thermo Fisher Scientific, Waltham, MA) dispenser. After the assay plates were incubated at 37 C and 5% CO2 for 5 h, 23 nL of compounds dissolved in DMSO, positive controls or DMSO only was transferred to the assay plate by a Pintool station (Kalypsys, San Diego, CA), followed by addition of 1 uL Chenodeoxycholic acid (50 uM, final concentration in the wells). The assay plates were incubated at 37C for 16 h. After 1 uL of LiveBLAzerTM B/G FRET substrate was added using a Bioraptr Flying Reagent Dispenser (FRD) workstation (Beckman Coulter, Indianapolis, IN), the plates were incubated at room temperature for 2 h, and fluorescence intensity was measured by an Envision plate reader (PerkinElmer, Shelton, CT). For cell viability readout that measures cytotoxicity, 4uL/well of CellTiter-Glo reagent was added into the assay plates using a Bioraptr FRD. After 30 min incubation at room temperature, the luminescence intensity in the plates was measured using a ViewLux plate reader (PerkinElmer).
On the % scale 0 is the no-effect control and ±100 the full control effect; potency means the concentration at half of the fitted maximal effect.

| Compound | activity change, negative = cytotoxicity | Potency |
| --- | --- | --- |
| O=C(O)c1c2ccccc2cc2ccccc12 | 0.638% |  |
| CC(CN=Cc1ccccc1O)N=Cc1ccccc1O (stereo not given) | 2.42% |  |
| O=C(Cl)c1ccc(F)c(Cl)c1 | -3.38% |  |
| CO[C@@H]1COCC[C@@H]1N[C@@H]1CC[C@@](C(=O)N2CCc3ncc(C(F)(F)F)cc3C2)(C(C)C)C1 | -9.21% |  |
| O=C(O)c1ccc(O)c(O)c1 | -3% |  |
| CCCC(=O)OCc1ccccc1 | -3.5% |  |
| CCCCCCCCOCCCN | -14.5% |  |
| CC(C)(C(=O)O)c1ccc(C(O)CCCN2CCC(C(O)(c3ccccc3)c3ccccc3)CC2)cc1 (stereo not given) | 3.54% |  |
| C[C@H](N)C(=O)N[C@@H](C)C(=O)NC1[C@H]2CN(c3nc4c(cc3F)c(=O)c(C(=O)O)cn4-c3ccc(F)cc3F)C[C@@H]12 (stereo not given in full) | 9.47% |  |
| CCCCCCCCNC | -3.89% |  |
| CNc1ccccc1 | -1.1% |  |
| O=C(Nc1ccc2c(c1)Cc1ccccc1-2)C(F)(F)F | 1.77% |  |
| C=Cc1ccc(C=C)cc1 | -1.5% [at 81.1 µM] |  |
| CCC[Si](OC)(OC)OC | -12.3% |  |
| NCCOCCOCCN |  | 19.5 µM (active) |
| CC[C@H](NC(C)C)[C@H](O)c1ccc(O)c2[nH]c(=O)ccc12 | -0.817% |  |
| CC(C)NC(=O)c1ccccc1N | -0.43% |  |
| Nc1ccc(F)cc1F | 3.32% [at 81.1 µM] |  |
| CC(=O)c1cccnc1 | -14.5% |  |
| CCC(=O)O[C@]1(C(=O)COC)[C@@H](C)C[C@H]2[C@@H]3CCC4=CC(=O)C=C[C@]4(C)C3(F)[C@@H](O)C[C@@]21C (stereo not given in full) | 11.7% |  |

| Compound | activity change, negative = cytotoxicity | Potency |
| --- | --- | --- |
| Nc1nc(Cl)nc2c1ncn2[C@H]1C[C@H](O)[C@@H](CO)O1 | -9.54% |  |
| CC(C)Oc1ccccc1O | 3.05% |  |
| CCN(CC)CC(=O)OCC(=O)[C@@]1(O)CC[C@H]2[C@@H]3CCC4=CC(=O)CC[C@]4(C)[C@H]3[C@@H](O)C[C@@]21C | 4.09% |  |
| Cc1cccc(C)c1NC(=O)CN1CCCC1 | 5.89% |  |
| COC(=O)Cc1cccc2ccccc12 | 0.879% |  |
| C/C(=C(\CCO)SS/C(CCO)=C(\C)N(C=O)Cc1cnc(C)nc1N)N(C=O)Cc1cnc(C)nc1N | 4.1% |  |
| O=C(O)c1cccc(C(=O)O)c1C(=O)O | -4.76% [at 81.1 µM] |  |
| CC1=C(C)C(=O)C(CCCCC#CCCCC#CCO)=C(C)C1=O | 6.25% |  |
| CCCN(C1CCN(C(=O)C2CCNCC2)CC1)[C@@H]1CCc2ccc(OC)cc2C1 | 3.8% |  |
| CC(=O)CC/C=C(\C)CC/C=C(\C)CC/C=C(\C)CCC=C(C)C | -1.3% |  |
| COC(=O)C(C)(C)C | 9.39% [at 81.1 µM] |  |
| CCCCCC1CCC(=O)O1 (stereo not given) | 10.1% |  |
| CCCCOC(=O)C(C)Oc1ccc(Oc2ccc(C(F)(F)F)cn2)cc1 (stereo not given) | 6.4% |  |
| COc1ccc(CN(CCN(C)C)c2ncccn2)cc1 | -8.29% |  |
| CC(COc1ccccc1)NC(C)C(O)c1ccc(O)cc1 (stereo not given) | -18.4% |  |
| C=CC(=O)NC(C)(C)C | 12.9% |  |
| C[C@H]1C[C@H]2[C@@H]3CCC4=CC(=O)C=C[C@]4(C)[C@@]3(F)[C@@H](O)C[C@]2(C)[C@@]1(O)C(=O)COP(=O)(O)O | -4.88% |  |
| SCCOCCOCCS | 6.92% |  |
| Cc1c(Cl)cccc1Nc1ccccc1C(=O)O | 0.124% |  |
| O=c1[nH][nH]c2ccccc12 | 6.22% [at 81.1 µM] |  |

From PubChem BioAssay (Tox21)
